For eight compounds, growth results are on record in PubChem BioAssay (NCI).

Molecules are shown by their SMILES. Compounds without any hit were thinned out: in the full panel of roughly 83,000, 20% have a hit.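 Results are percent growth after 48 hours of single-concentration exposure. 100 means growth as in untreated cells, lower positive values show inhibition; negative values down to -100 show cell death.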 Values without a mark were called inactive. Active and inactive are the calls of the source. The calls were made as follows: active = growth percent below 10; inactive = the rest.

Among the test systems are SR leukemia; RPMI-8226 leukemia; OVCAR-8 ovarian; OVCAR-5 ovarian; OVCAR-4 ovarian; SK-OV-3 ovarian; IGROV1 ovarian; OVCAR-3 ovarian; HS 578T breast; NCI/ADR-RES ovarian; T-47D breast; BT-549 breast; MDA-MB-435 melanoma; SW-620 colon; MCF7 breast; HCT-116 colon; HCC-2998 colon; KM12 colon.
What all share (test): NCI-60 one-dose screen, 48 h (100 = growth as untreated, 0 = no growth, -100 = all killed)
Holding throughout (settings): 10 µM unless noted

For `CSc1ccc(/C(=N/N=C(N)N)c2ccccc2)cc1`, the growth was 19.7% in the test with SR leukemia; 17.9% in the test on RPMI-8226 leukemia; 29.5% with OVCAR-8 ovarian; 48.3% in the test with OVCAR-5 ovarian; 67.2% with OVCAR-4 ovarian; 66.2% in the test with SK-OV-3 ovarian. In addition, the growth was 21.8% in the test with IGROV1 ovarian; 2.28% (active) in the test on OVCAR-3 ovarian; 31.8% with HS 578T breast; 40.3% in the test with NCI/ADR-RES ovarian; 70.9% in the test with T-47D breast; 53.8% with BT-549 breast. Also, the growth was -18% (active) in the test on MDA-MB-435 melanoma; 25.7% in the test with SW-620 colon; 11.7% in the test on MCF7 breast; 13% with HCT-116 colon; 9.99% (active) in the test with HCC-2998 colon; 17.2% in the test on KM12 colon.
Regarding `O=C(CCCCCCN1CC(=O)N2[C@@H](c3cc(F)cc(F)c3)c3[nH]c4ccccc4c3C[C@H]2C1=O)NO`, the growth was 26% with SR leukemia; 24.2% with RPMI-8226 leukemia; 45% in the test with OVCAR-8 ovarian; 66.4% in the test on OVCAR-5 ovarian; 69.4% in the test on OVCAR-4 ovarian; 60.9% in the test on SK-OV-3 ovarian. Besides, the growth in the test on IGROV1 ovarian was 49.1%; in the test with OVCAR-3 ovarian, 55.8%; in the test with HS 578T breast, 61.6%; in the test with NCI/ADR-RES ovarian, 91.5%; with T-47D breast it was 30.6%; with BT-549 breast, 98.6%. Further, the growth in the test with MDA-MB-435 melanoma was 47.9%; in the test with SW-620 colon, 46.9%; in the test with MCF7 breast it was 52%; with HCT-116 colon, 27.3%; in the test with HCC-2998 colon it was 82.4%; in the test on KM12 colon, 69.7%.
Regarding `O=C(CCCCCCN1CC(=O)N2[C@@H](c3cccc(Br)c3)c3[nH]c4ccccc4c3C[C@H]2C1=O)NO`, the growth in the test with SR leukemia is 37.4%; in the test with RPMI-8226 leukemia it was 13.4%; with OVCAR-8 ovarian, 24.9%; with OVCAR-5 ovarian, 29%; with OVCAR-4 ovarian, 48.9%; with SK-OV-3 ovarian, 13.9%. Also, the growth is 2.39% (active) in the test on IGROV1 ovarian; 6.19% (active) in the test on OVCAR-3 ovarian; 61.4% in the test with HS 578T breast; 91.9% in the test with NCI/ADR-RES ovarian; 17.2% in the test with T-47D breast; 57.9% in the test with BT-549 breast. Further, the growth with MDA-MB-435 melanoma is 14%; with SW-620 colon, 15%; in the test on MCF7 breast, 21.4%; with HCT-116 colon it was 8.35% (active); in the test on HCC-2998 colon it was 41.6%; with KM12 colon, 28.4%.
Take `COc1ccc(/C=C/C(=O)c2nnn(-c3ccc(C(=O)O)cc3)c2C)cc1OC`: the growth with SR leukemia was 95.4%; with RPMI-8226 leukemia, 99.4%; with OVCAR-8 ovarian it was 102%; in the test with OVCAR-5 ovarian, 97.8%; in the test with OVCAR-4 ovarian, 107%; in the test with SK-OV-3 ovarian, 112%. Further, the growth with IGROV1 ovarian is 96.1%; with OVCAR-3 ovarian it was 117%; in the test on HS 578T breast, 102%; with NCI/ADR-RES ovarian, 106%; in the test with T-47D breast, 96.8%; in the test with BT-549 breast, 95.7%. Besides, the growth is 101% in the test on MDA-MB-435 melanoma; 110% in the test with SW-620 colon; 86.3% with MCF7 breast; 91.6% with HCT-116 colon; 106% in the test with HCC-2998 colon; 101% in the test with KM12 colon.
Turning to `O=C(/C=C1\C=CN(CCCCF)c2ccccc21)n1ccc2ccccc21`, the growth in the test with SR leukemia was 107%; in the test on RPMI-8226 leukemia it was 102%; in the test with OVCAR-8 ovarian, 106%; with OVCAR-5 ovarian it was 99.2%; with OVCAR-4 ovarian it was 85.4%; with SK-OV-3 ovarian, 95.9%. Besides, the growth with IGROV1 ovarian is 74.9%; in the test with OVCAR-3 ovarian, 126%; in the test with HS 578T breast, 119%; with NCI/ADR-RES ovarian, 108%; in the test with T-47D breast, 91%; with BT-549 breast, 114%. Also, the growth in the test with MDA-MB-435 melanoma is 106%; with SW-620 colon, 105%; in the test on MCF7 breast, 91.8%; in the test on HCT-116 colon, 105%; in the test on HCC-2998 colon, 106%; in the test on KM12 colon it was 112%.
As to `Nc1cc(F)ccc1NC(=O)c1ccc(NC(=O)C/C=C/c2cccnc2)cn1`, the growth was 24.6% in the test with SR leukemia; -3.11% (active) in the test on RPMI-8226 leukemia; 17.8% in the test on OVCAR-8 ovarian; 21.4% with OVCAR-5 ovarian; 29.1% with OVCAR-4 ovarian; 34.9% in the test on SK-OV-3 ovarian. The growth was 13.8% with IGROV1 ovarian; 27.4% with OVCAR-3 ovarian; 21.1% in the test with HS 578T breast; 20.4% in the test with NCI/ADR-RES ovarian; 5.13% (active) with T-47D breast; 25.3% in the test with BT-549 breast. In addition, the growth in the test on MDA-MB-435 melanoma is 13.7%; with SW-620 colon it was 10.6%; in the test with MCF7 breast it was 5.2% (active); in the test on HCT-116 colon it was -13.2% (active); in the test with HCC-2998 colon, 15.5%; with KM12 colon, 24.5%.
For the compound `Nc1c(C(=O)c2ccccc2)sc2nc(-c3cnccn3)cc(-c3cccs3)c12`, the growth was 105% in the test with SR leukemia; 108% in the test on RPMI-8226 leukemia; 103% in the test on OVCAR-8 ovarian; 103% in the test on OVCAR-5 ovarian; 106% in the test with OVCAR-4 ovarian; 103% with SK-OV-3 ovarian. Also, the growth was 97.4% in the test on IGROV1 ovarian; 108% with OVCAR-3 ovarian; 98.8% in the test on HS 578T breast; 107% in the test with NCI/ADR-RES ovarian; 98.9% with T-47D breast; 116% in the test with BT-549 breast. Further, the growth in the test on MDA-MB-435 melanoma is 98.9%; in the test on SW-620 colon, 105%; in the test on MCF7 breast, 90.8%; in the test with HCT-116 colon, 96.5%; in the test with HCC-2998 colon, 105%; with KM12 colon, 102%.
On to `Oc1ccc(CSc2nnc(-c3ccc(Cl)cc3)o2)c2cccnc12`, for which the growth in the test with SR leukemia was 34.3%; in the test with RPMI-8226 leukemia, 18.6%; in the test on OVCAR-8 ovarian, 18.9%; in the test on OVCAR-5 ovarian it was 73.1%; in the test with OVCAR-4 ovarian, 19.8%; in the test on SK-OV-3 ovarian, 20.3%. Moreover, the growth in the test on IGROV1 ovarian was 16.4%; with OVCAR-3 ovarian, 30.8%; with HS 578T breast, 1.27% (active); in the test with NCI/ADR-RES ovarian it was 9.8% (active); with T-47D breast it was 18.5%; with BT-549 breast, 27.9%. The growth in the test with MDA-MB-435 melanoma is 22.3%; in the test with SW-620 colon, 17.3%; in the test with MCF7 breast, 12.4%; with HCT-116 colon, 20.8%; in the test on HCC-2998 colon, 29.1%; with KM12 colon, 18.4%.
